Results as given in PubChem BioAssay AID489042 (NMMLSC, 2010).
Activity calls are given as the source filed them. No stated cut-off is given here; in the data, active means inhibition score above about 11; inactive means the rest.

Assay: yeast proliferation inhibition, dose response, BY4741, OD595, 24 h (AID 489042)
Conditions: S. cerevisiae BY4741 growth, flow cytometer event count, 7 d (AID 449753), active compounds read high

With `CC(C)OC(=O)CSc1nnc(-c2ccc(Cl)cc2Cl)o1` the inhibition score was 0 (inactive).
For `O=C1c2c(O)ccc(O)c2C(=O)c2c(NCCNCCO)ccc(NCCNCCO)c21`, the inhibition score was 0 (inactive).
With `COc1cccc2nc3cc(C)c(C)cc3nc12` the inhibition score was 0 (inactive).
With `Cc1ccc(-c2nn(C(C)(C)C)c3ncnc(N)c23)cc1` the inhibition score was 0 (inactive).
With `Cc1cccc2nc3ccccc3nc12` the inhibition score was 0 (inactive).
For `CC(C)(C)n1nc(-c2ccc(Cl)cc2)c2c(N)ncnc21`, the inhibition score was 0 (inactive).
In the case of `COc1ccc2nc3ccccc3nc2c1`, the inhibition score is reported as 0 (inactive).
In the case of `CCN(CC)C(=O)CSc1nnc(-c2cccc(OC)c2)o1`, the inhibition score is reported as 0 (inactive).
For `N#CC(c1nc2ccccc2nc1N1CCCC1)S(=O)(=O)c1ccccc1` (centres undefined), the inhibition score was 0 (inactive).
With `CN(C)CCNc1ncnc2c1cnn2-c1ccc(Cl)cc1` the inhibition score was 0 (inactive).
With `C[C@@]12C(=O)OC(=O)[C@]1(C)C1CCC2O1` the inhibition score was 11 (active).
For `CCN(CC)c1ccc2nc3ccc(N)cc3[n+](-c3ccccc3)c2c1`, the inhibition score was 0 (inactive).
In the case of `O=C(O)c1cnc2ccccc2n1`, the inhibition score is reported as 0 (inactive).
With `O=C(/C=C/c1ccccc1)NC(=S)NNC(=O)Cc1cccs1` the inhibition score was 0 (inactive).
For `COc1ccc2nc3ccccc3[n+]([O-])c2c1`, the inhibition score was 0 (inactive).
In the case of `c1ccc2nc3ccccc3nc2c1`, the inhibition score is reported as 0 (inactive).
For `O=C(CN1CCN(c2ccccn2)CC1)Nc1ccccc1F`, the inhibition score was 0 (inactive).
In the case of `C/C(=N\Nc1ncnc2sc(C)c(C)c12)c1ccccn1`, the inhibition score is reported as 10 (inactive).
In the case of `CCc1nc(NC(C)(C)C)c2cnn(-c3ccccc3)c2n1`, the inhibition score is reported as 0 (inactive).
For `CCC(=Nc1ccccc1O)C1=C(O)CC(c2ccccc2)CC1=O` (centres undefined), the inhibition score was 0 (inactive).
In the case of `CC(C)CSc1nnc2c3ccccc3n(C)c2n1`, the inhibition score is reported as 0 (inactive).
For `FC(F)(F)c1nc2cc3nc4ccccc4[nH]c3cc2n1`, the inhibition score was 0 (inactive).
For `CC(=O)[C@@]1(O)CCC2C3CC[C@H]4C[C@@H](O)CC[C@]4(C)C3CC[C@@]21C` (some centres undefined), the inhibition score was 0 (inactive).
With `C=CCOn1c(=O)c(-c2cccs2)[n+]([O-])c2ccccc21` the inhibition score was 0 (inactive).
For `c1ccc2[nH]c3cc4ncnc4cc3nc2c1`, the inhibition score was 0 (inactive).
In the case of `[O-][n+]1c2ccccc2[n+]([O-])c2cc(O)ccc21`, the inhibition score is reported as 0 (inactive).
With `CCCCCNC(=O)C(=O)C1C(=O)Nc2ccccc21` (centres undefined) the inhibition score was 0 (inactive).
With `COc1ccc2nc3ccccc3nc2c1N` the inhibition score was 0 (inactive).
In the case of `CNC(=O)c1cccc2nc3ccccc3nc12`, the inhibition score is reported as 0 (inactive).
